# BAZ2B inh – BAZ2B (human) inhibition | Q9UIF8 | AlphaScreen BAZ2B-H3K14Ac peptide displacement | Potency, µM (titrated, usually from 114 µM), actives largely listed as inhibitors | 360,000 tested, 4.4% active | AID 504333; also: nearly all actives have a fitted effect of over 60% in size
#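 BAZ2B (50 nM) with biotin-H3(5-23)K14Ac peptide (50 nM) in PBS pH 7.4, 0.01% Tween-20, preformed 30 min, then compound 30 min at room temperature; top concentration 110uM. AlphaScreen streptavidin donor/nickel chelate acceptor beads (10 ug/mL final), 20 min dark, signal read.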
# CtBP-E1A blk – blocks the CtBP interaction with E1A. AlphaScreen GST-E1A/His-CtBP binding, 1536-well; stronger effect = lower value. AID 651724. 340,000 tested, 0.49% active. activity change, % (no concentration beside the values); in the data active = activity change below about -65%; inconclusive = mostly about -30% to -63%
#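 GST-E1A and His-tagged CtBP (125 nM each as 5X stock) were preincubated with pin-transferred compound for 2 h at 37 °C in the dark, then glutathione donor and nickel acceptor beads were added for 1 h before AlphaScreen reading.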
# HP1b chromo inh – HP1-beta chromodomain-methylated histone interaction inhibition. AlphaScreen HP1-beta / biotin-H3K9me3 peptide binding. Potency, µM (titrated, usually from 114 µM), usual class: inhibitors. 390,000 tested, 0.56% active. AID 540317; also: nearly all actives have a fitted effect of over 70% in size
#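 Compound inhibition of the preformed complex between 50 nM HP1-beta and 50 nM biotinylated H3K9me3 peptide was read by AlphaScreen. Buffer was PBS pH 7.4 with 0.01% Tween-20. Incubations ran 30 min at room temperature, with 10 ug/mL donor/acceptor beads.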
# Six1-Eya2 inh – Six1/Eya2 interaction inhibition; AlphaScreen GST-Six1/His-Eya2 binding, biochemical; stronger effect = lower value; activity change, % (no concentration beside the values); 360,000 tested, 0.56% active; AID 651725; in the data active = activity change below about -65%; inconclusive = mostly about -30% to -63%
# Target sequence (O00167 whole entry, looked up): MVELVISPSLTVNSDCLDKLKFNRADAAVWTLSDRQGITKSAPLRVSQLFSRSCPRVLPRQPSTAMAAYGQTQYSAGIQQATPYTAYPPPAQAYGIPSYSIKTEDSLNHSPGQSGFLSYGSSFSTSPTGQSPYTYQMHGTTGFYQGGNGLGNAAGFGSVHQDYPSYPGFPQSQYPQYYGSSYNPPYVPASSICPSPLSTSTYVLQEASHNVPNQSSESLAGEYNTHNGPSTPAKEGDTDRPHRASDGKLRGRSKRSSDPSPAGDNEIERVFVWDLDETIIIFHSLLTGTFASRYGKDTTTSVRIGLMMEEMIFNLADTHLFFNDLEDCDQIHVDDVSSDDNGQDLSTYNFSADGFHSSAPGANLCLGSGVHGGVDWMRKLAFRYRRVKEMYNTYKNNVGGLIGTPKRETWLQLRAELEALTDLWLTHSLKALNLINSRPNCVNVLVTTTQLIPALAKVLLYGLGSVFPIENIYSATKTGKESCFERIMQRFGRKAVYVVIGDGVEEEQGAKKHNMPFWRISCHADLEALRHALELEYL
# Target sequence (Q15475 whole entry, looked up): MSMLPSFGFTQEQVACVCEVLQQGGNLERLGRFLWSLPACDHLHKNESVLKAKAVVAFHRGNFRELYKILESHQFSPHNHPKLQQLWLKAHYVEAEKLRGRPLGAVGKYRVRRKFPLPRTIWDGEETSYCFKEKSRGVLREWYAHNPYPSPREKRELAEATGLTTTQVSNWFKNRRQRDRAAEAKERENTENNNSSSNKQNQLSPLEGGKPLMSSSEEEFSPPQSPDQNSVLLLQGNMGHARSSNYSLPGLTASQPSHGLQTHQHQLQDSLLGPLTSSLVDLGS
#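 AlphaScreen with GST-Six1 and His-Eya2 (5X mix: 250 nM and 500 nM), glutathione donor and nickel acceptor beads; buffer 50 mM Tris pH 8.0, 300 mM NaCl, 1 mM TCEP; 1 h at 37 C in the dark.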
# JMJD2A Tudor inh – JMJD2A Tudor domain (human) inhibition | O75164 | AlphaScreen JMJD2A-Tudor / H3K4me3 peptide binding | 390,000 tested, 4.4% active | Potency, µM (highest dose often 114 µM), actives largely listed as inhibitors; also: nearly all actives have a fitted effect of over 50% in size
# G9a inh – blocks human histone lysine methyltransferase G9a. Q96KQ7. G9a H3K9 monomethylation, AlphaScreen, 2 h. Potency, µM (highest dose often 102 µM), usual class: inhibitors. 350,000 tested, 8.8% active. AID 504332; also: nearly all actives have a fitted effect of over 75% in size
#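 G9a (20 nM) was preincubated 15 min with compound, then reacted 2 h at room temperature with 500 nM biotin-H3K9 peptide and 20 µM SAM. Monomethyl-H3K9 detected by AlphaScreen using anti-H3K9me1 antibody.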
# Hits are given with their value; i = inactive; ? = inconclusive; nt = not tested or not shown; [ ] = remark or other dose. A selection: hits, their analogues and other compounds. The true share with any hit is near 10%. Unless noted, calls follow the shape of the dose curve; as a rule, active = well fitted inhibition curve with a large enough effect; inconclusive = small, poorly fitted or top-dose-only effect; inactive = no such curve, though single readings can be large or run the other way.
SMILES,BAZ2B inh,CtBP-E1A blk,HP1b chromo inh,Six1-Eya2 inh,JMJD2A Tudor inh,G9a inh
COc1cc(NC(=O)CC(c2ccc(C)cc2)N2Cc3ccccc3C2=O)cc(OC)c1 (centres undefined),i,nt,i,nt,i,?
O=C1c2ccccc2C(=O)C1c1nccc2ccccc12,i,i,i,i,i,i[12.7 µM]
O=C(CSc1nccc(=O)[nH]1)c1cc2ccccc2o1,i,nt,i,i,i,i
Cc1nc2c(-c3ccccc3)c(C)nn2c(C)c1CCC(=O)N1CCN(c2ccc(F)cc2)CC1,i,nt,i,nt,i,i
CCCCOc1ccccc1C1CC(=O)Nc2ccc3ccccc3c21 (centres undefined),?,nt,i,nt,i,i
O=c1oc2c(-c3ccc([N+](=O)[O-])cc3)cc(O)cc2s1,i,i,?,i,i,56µM
CC(=Nc1ccc(Br)cc1)c1sc2ccccc2c1O,i,i,i,i,i,i
O=C(c1ccc(F)cc1)N1CCN(Cc2ccccc2)CC1,i,i,i,i,i,i
Cc1ccc(S(=O)(=O)N2[C@@H](c3ccc(Cl)cc3)C(C(=O)O)=CC[C@H]2c2ccc(C(C)C)cc2)cc1,79µM,i,i,i,i,i[2.33 µM]
O=C(NCc1cccnc1)/C(=C\c1ccc(-c2ccc(Br)cc2)o1)S(=O)(=O)c1ccccc1,?,i,i,i,?,14µM
O=S(=O)(c1cccc(-c2csc(-c3cccnc3)n2)c1)N1CCOCC1,i,i,i,i,i,71µM
C[C@]12c3[nH]c4cc(-c5ccco5)ccc4c3CCN1C(=O)[C@@H](CC(=O)NCc1cccc(C(F)(F)F)c1)C[C@@H]2C(=O)N1CCOCC1,nt,i,i,i,?,nt
Clc1ccc(-c2ccc(-c3nn4c(-c5ccco5)nnc4s3)o2)cc1,nt,?,i,?,?,nt
CCCOc1ccc(/C=C2/C(=O)ON=C2C)cc1OCC,i,i,i,i,i,44.7µM
Cc1cccc(-c2n[nH]nc2C2=CC(=O)CC(C)(C)C2)c1,nt,i,nt,i,nt,nt
CCNC(=O)c1cnc2sc(N3CCCCCC3)nn2c1=O,i,nt,i,nt,i,i
CCOCC(=O)Nc1nnc(C)s1,i,i,i,i,i,45µM
O=S(=O)(NNc1ncc(C(F)(F)F)cc1Cl)c1ccccc1,i,i,?,i,0.71µM,?
CCC[n+]1c(C)sc2c3c(ccc21)CCCC3,i,i,40µM,i,45µM,50µM
Cc1cccc(-c2noc(C3CC(=O)N(c4ccc5c(c4)OCCO5)C3)n2)c1 (centres undefined),i,nt,i,nt,i,i
C=CCOc1ccc(C2/C(=C(\O)c3ccc4c(c3)OCCO4)C(=O)C(=O)N2CCCN2CCOCC2)cc1 (centres undefined),i,i,i,i,i,50µM
Cc1nc2ccccc2c(C)c1C(=O)c1ccccc1,?,nt,i,i,i[11.4 µM],50µM
CC(=O)NNC(=O)c1sc(=S)n(C)c1C,i,i,i,i,i,i
COc1cccc(C2NC(=O)c3n[nH]c(-c4cccs4)c32)c1 (centres undefined),nt,nt,i,nt,i,i
COC(=O)c1scc(-c2ccc(C)cc2)c1S(=O)(=O)Nc1cc(Cl)ccc1C,i,nt,i,nt,i,i
SMILES,BAZ2B inh,CtBP-E1A blk,HP1b chromo inh,Six1-Eya2 inh,JMJD2A Tudor inh,G9a inh
CCOC(=O)c1ccc2c(c1)nc(SCC(=O)c1cc3ccccc3o1)n2CC,i,i,i,i,i,79.4µM
COc1ccc2sc(-c3ccccc3OC)c(C#CCCO)c2c1,79.4µM,i,i,i,i,i[0.501 µM]
O=C(O)c1cc([N+](=O)[O-])c(Sc2nc3ccccc3[nH]2)c([N+](=O)[O-])c1,i,nt,i,?,i,40µM
COCCn1c(C)cc(/C=C(\C#N)C(=O)OCC(=O)Nc2ccc(S(N)(=O)=O)cc2)c1C,i,i,i,i,i,40µM
Cc1n[nH]c(=S)n1/N=C/c1ccccc1OCc1ccc(Cl)cc1,i,i,i,i,50.1µM,?
CC(=O)NCCNc1nc(-c2cccc(C#N)c2)nc2ccccc12,nt,nt,nt,nt,nt,i[0.501 µM]
CC(C)CCOP(=O)(c1ccc(N(C)C)cc1)C(O)c1ccc(N(C)C)cc1 (centres undefined),?,i,i,i,7.1µM,2.2µM
CCOc1cc(N2CCOCC2)c(OCC)cc1NCC(=O)N1CCN(Cc2ccccc2)CC1,20µM,i,20µM,i,0.79µM,nt
CCOCCCn1c(=S)[nH]c2cc(C(=O)NCCCN(CC)CC)ccc2c1=O,i,i,i,i,i,8.9µM
CC(=O)Nc1ccc(C)c([N+](=O)[O-])c1,i,i,i,i,i,i
Clc1nc(-c2ccccn2)nc2scc(-c3ccccc3)c12,i,i,i,-73,i,i
NC(=O)C1CCN(S(=O)(=O)Cc2ccccc2Cl)CC1,i,nt,i,i,i,i[12.7 µM]
O=C(Nc1ccc2c(c1)OCO2)c1cc(C2CCCCN2S(=O)(=O)c2cccs2)on1 (centres undefined),nt,i,nt,i,nt,nt
Cc1ccc(S(=O)(=O)N2[C@H](CC(=O)c3cccs3)OC[C@@H]2C(C)C)cc1,nt,i,nt,i,nt,nt
O=C(NC1CCN(CCc2c[nH]c3ccccc23)CC1)c1ccccc1,?,i,i,i,i,i
N#C/C(=C/c1cn(-c2ccccc2)nc1-c1cccc(OCc2ccc(F)cc2)c1)C(=O)NCCCn1ccnc1,10µM,i,i,i,16µM,i
COc1ccccc1NC(=O)C(Cc1ccccc1)NS(=O)(=O)c1ccc2c(c1)CCN2C(C)=O (centres undefined),nt,nt,i,nt,i,i
COc1cccc(NC(=O)CSc2c(C)cnc3c2c(=O)n(C)c(=O)n3C)c1,i,nt,i,nt,i,i
Cn1c(=O)c(NC2CCCCC2)c2c3c(cccc31)C(=O)c1ccccc1-2,i,i,i,i,i,nt
Cc1nn2cnnc2c(C)c1Cc1ccc(Cl)cc1,i,nt,i,i,i,i
CCCOc1ccc(/C(O)=C2/C(=O)C(=O)N(CCCN3CCOCC3)C2c2ccncc2)cc1 (centres undefined),?,nt,nt,nt,nt,14.1µM
O=C(CC(=O)Nc1nc(C23CC4CC(CC(C4)C2)C3)cs1)NCCO,i,i,i,i,i,i
N#Cc1nc(-c2ccc(F)cc2)oc1N1CCCC1,i,i,?,i,i[11.4 µM],?
COc1ccc(N2CCN(C(=O)c3cc4c(=O)n(Cc5cccs5)ccc4nc3C)CC2)cc1,50µM,nt,i,nt,?,?
CN(CCCNC(=O)Cn1ncc2c([nH]c3ccccc32)c1=O)Cc1ccccc1,?,nt,i,nt,i,i
CCOCCCn1c(=S)[nH]c2cc(C(=O)NCCOC)ccc2c1=O,?,i,i,i,40µM,?
O=c1cc(-c2ccccc2)cc(-c2ccccc2)n1O,35µM,?,i,i,50µM,i[12.7 µM]
CCN(CCCNC(=O)c1nn(-c2ccc(OC)c(Cl)c2)c(=O)c2c1c1ccccc1n2C)c1ccccc1,nt,nt,i,nt,i,i
Cc1ccc(N2NC(=O)/C(=C/c3ccc(-c4ccc(Cl)c(C(=O)O)c4)o3)C2=O)cc1,?,i,i,i,?,45µM
